KB-V1 cytotox – kills drug-selected multidrug resistant KB-V1 cells | KB-V1 MDR cells viability, CellTiter-Glo, 72 h | Potency, µM (highest dose often 46.1 µM), usual class: cytotoxic | 3.4% of 400,000 active | AID 1347076; further: nearly all actives have a fitted effect of over 60% in size
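KB-V1 MDR subline cells in DMEM (phenol-red free, 10% FBS) exposed to compounds in qHTS concentration series for 72 h at 37 degrees C. Viability read by CellTiter-Glo luminescence; concentration-effect curves fitted after normalization and correction.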
KB-3-1 tox – kills parental KB-3-1 adenocarcinoma cells; Potency, µM (series often up to 46.1 µM), usual class: cytotoxic; KB-3-1 viability, CellTiter-Glo ATP luminescence, 72 h; 1.4% of 400,000 active; AID 1347075; further: nearly all actives have a fitted effect of over 60% in size
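Multi-concentration cytotoxicity screen in KB-3-1 cells grown in DMEM lacking phenol red with 10% FBS. After 72 h at 37 °C with compound, ATP-dependent luminescence was recorded.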
SW480 rereplic – inducers of DNA re-replication in SW480 colon cancer cells; Potency, µM (doses to about 46.1 µM), actives largely listed as activators; AID 624297; SW480 DNA re-replication, Hoechst DNA content imaging, 48 h; 1.8% of 340,000 active; further: nearly all actives have a fitted effect of over 55% in size
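Quantitative HTS format with DMSO vehicle controls; 48 hr drug incubation at 37 C, then 40 min Hoechst staining and scanning imager measurement at 405 nm excitation.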
MCF10A rerep – DNA re-replication induction in MCF 10a cells; 2.9% of 350,000 active; MCF 10A DNA re-replication, Hoechst nuclear intensity, 48 h; Potency, µM (top dose mostly 46.1 µM), hits mostly activators; further: nearly all actives have a fitted effect of over 50% in size
Gal4-VP16 FLuc – inhibits Gal4-VP16 luciferase reporter, ROR gamma counter-screen; Potency, µM (top dose mostly 53.6 µM), actives largely listed as inhibitors; AID 2546; Drosophila S2 Gal4-VP16 UAS-luciferase, luminescence, 20 h; 3.5% of 310,000 active;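 further: Gal4-VP16 expression switched on by copper sulfate through the metallothionein promoter; nearly all actives have a fitted effect of over 50% in size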
RORg inh – ROR gamma (mouse) transcription inhibition. P51450. Drosophila S2 Gal4-RORgamma UAS-luciferase reporter, 20 h. Potency, µM (highest dose often 53.6 µM), most hits filed as inhibitors. 5.4% of 310,000 active; further: nearly all actives have a fitted effect of over 60% in size
Target sequence (P51450 whole entry, looked up, the tested form may be a part): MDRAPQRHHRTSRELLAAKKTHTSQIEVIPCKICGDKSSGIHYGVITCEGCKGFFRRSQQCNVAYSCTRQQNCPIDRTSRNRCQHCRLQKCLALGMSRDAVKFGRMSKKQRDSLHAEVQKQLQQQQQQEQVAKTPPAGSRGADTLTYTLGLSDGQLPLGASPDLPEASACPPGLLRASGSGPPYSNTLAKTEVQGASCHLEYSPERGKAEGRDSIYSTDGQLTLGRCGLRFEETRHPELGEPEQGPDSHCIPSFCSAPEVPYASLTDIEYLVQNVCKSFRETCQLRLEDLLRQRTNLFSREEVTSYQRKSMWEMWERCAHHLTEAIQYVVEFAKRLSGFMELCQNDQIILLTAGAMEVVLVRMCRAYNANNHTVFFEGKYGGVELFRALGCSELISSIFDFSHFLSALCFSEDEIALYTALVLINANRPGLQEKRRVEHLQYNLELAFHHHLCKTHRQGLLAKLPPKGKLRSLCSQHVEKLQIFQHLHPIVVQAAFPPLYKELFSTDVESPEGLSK
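Stable Schneider cell line, Gal4 DNA-binding domain fused to ROR gamma, UAS-luciferase. Cmpd 1 hr RT → CuSO4 700 uM final → 20 hr RT → luciferase reagent 10 min → luminescence.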
Numbers stand for hits; . = inactive; ? = inconclusive; / = no result shown; ! = not active in a repeat; [ ] = dose if it differs, or a comment. This is a sample that favours compounds with a hit; in the whole collection about 10% have one here. The call rests on the fitted dose curve; in most records, active means well fitted curve in the direction sought with a large enough effect; inconclusive means small, poorly fitted or top-dose-only effect, or another doubt; inactive means no such curve, though single readings can be large; an effect the other way counts as inactive or inconclusive.

SMILES | KB-V1 cytotox | KB-3-1 tox | SW480 rereplic | MCF10A rerep | Gal4-VP16 FLuc | RORg inh
CC(C)CC(N)c1csc(NC(=O)C(c2ccccc2)c2ccccc2)n1 (stereo not given) | . | ? | / | / | / | /
O=C(/C=C/c1ccco1)NC(=S)Nc1ccccc1 | . | . | . | . | 3.2µM | 7.1µM
CC(C)CNC(=O)N1[C@H](c2cccs2)[C@@H](C)C(=O)[C@@H](C)[C@@H]1c1cccs1 | . | . | / | / | / | /
CCn1nccc1C(=O)Nc1ccccc1OC | . | . | . | . | . | .
O=S(=O)(c1ccc(Cl)c(Cl)c1)c1snnc1-c1ccccc1 | ? | 5.17µM | 1.3µM | 4.61µM | ? | 20µM
COc1ccccc1NC(=O)c1c(N=Cc2c(O)ccc3ccccc23)cnn1C | ? | 20.6µM | ? | ? | . | ?
CCN(CC)CCCNC(=O)c1ccc2c(c1)sc1nc(-c3ccc(C)cc3)cn12 | ? | 16µM | / | / | / | /
C/C=C(/C)C(=O)O[C@@H]1c2c(ccc3ccc(=O)oc23)O[C@@H]1C(C)(C)OC(=O)/C(C)=C\C | 6.5µM | ? | .[9.22 µM] | ? | . | ?
CC(C)C[C@@H](CC(=O)N[C@@H](CCCN)CC(=O)N[C@@H]1CCNC[C@H]1C(=O)N[C@H](CC(=O)N[C@@H](CCC(=O)O)CC(=O)O)Cc1ccccc1)NC(=O)[C@@H]1CNCC[C@H]1N | / | / | / | / | . | .
Cc1ccc(NC(NC(=O)Cc2ccccc2)C(Cl)(Cl)Cl)cc1 (stereo not given) | 15µM | ? | . | . | . | .
COCC(=O)N1CCC2(CC1)CCN(C(=O)Nc1cccc(F)c1)CC2 | / | / | / | / | . | .
CCCN1CCc2c(sc3nc(SCC)n(-c4ccc(OC)cc4)c(=O)c23)C1 | . | . | . | 21µM | . | .
CCCC=O | / | / | / | / | . | .
O=C(Nc1ccc(Br)cc1)c1ccc(F)c(S(=O)(=O)NCc2cccs2)c1 | ? | ? | . | ? | 10µM | ?
COC(=O)[C@@]1(Cc2ccccc2)[C@H]2c3cc(C(=O)N(C)C)n(Cc4ccc(O)c(OC)c4)c3C[C@H]2CN1C(=O)c1ccccc1 | / | / | / | / | . | .
CCOc1ccc(CN2CCN(CC(O)Cn3c4ccccc4c4ccccc43)CC2)cc1 (stereo not given) | ? | . | ? | ? | ? | .
COc1ccc(/C=C/C(=O)NCC(=O)N/N=C/c2cc(Br)ccc2OCc2ccccc2)cc1 | . | . | . | . | . | .
COc1cccc(NC2=C(Cl)C(=O)OC2OC(=O)c2ccco2)c1 (stereo not given) | . | . | ? | 14µM | . | ?
O=C(Nc1nc2c(s1)CCCC2)c1cc(-c2ccc3c(c2)OCO3)nc2ccccc12 | / | / | / | / | ? | .
CC1CCC2C(=O)N3C(CCC(C)[C@@H]3c3ccc(-c4ccco4)cc3)C(=O)N2C1c1cccc(N2CCCC2=O)c1 (stereo not given in full) | / | / | / | / | ? | .[10 µM]
CCC/C=C1\CCCOC(C(=O)NCc2ccccc2)(C(F)(F)F)C1 (stereo not given) | / | / | / | / | . | .
COc1ccc(CCCc2nnc(SCC(=O)Nc3ccc(F)cc3)o2)cc1C | . | . | / | / | / | /
O=C(NCCn1cc(SCc2ccc(F)cc2)c2ccccc21)c1c(F)cccc1F | 18.4µM! | ? | . | ? | ? | .
CCOC(=O)c1c(CN(C)C)n(-c2ccc(C)cc2)c2cc(Br)c(O)cc12 | ? | . | . | ? | . | .
COc1ccc(C(=O)c2cc(C(C)=O)c(Nc3ccccc3)s2)cc1 | 16µM | ? | ? | . | . | ?
SMILES | KB-V1 cytotox | KB-3-1 tox | SW480 rereplic | MCF10A rerep | Gal4-VP16 FLuc | RORg inh
O=C(OCc1ccccc1)c1c(-c2ccccc2)oc2c1C(OCCO)CCC2 (stereo not given) | . | . | / | / | / | /
Cc1ccc2c(c1)CCCN2C(=O)CCc1nc2ccccc2c(=O)[nH]1 | ? | ? | 8.91µM | ? | / | /
CCCc1cc(=O)[nH]c(Nc2ccc(O)cc2C)n1 | . | . | / | / | / | /
O=c1c(Cl)c(N/N=C/c2ccc(Br)cc2)cnn1-c1ccccc1 | . | . | ? | 7.1µM | . | ?
CC(=O)c1ccc(N2CCN(C(=O)CCCc3nc4ccccc4s3)CC2)cc1 | . | . | . | 18.4µM | ? | ?
CC1=C(C(=O)Nc2ccccc2)C(c2cccs2)n2nc(SCc3ccccc3)nc2N1 (stereo not given) | . | . | / | / | / | /
Cc1cccc(OCC(=O)Nc2cc(-c3nc4cc(Cl)ccc4o3)ccc2C)c1 | . | . | / | / | / | /
CCN(CC(=O)Nc1c(F)cccc1F)C(=O)CCc1nc2ccccc2c(=O)[nH]1 | . | . | 29.1µM | . | / | /
c1cnc2[nH]ccc2c1 | . | . | / | / | / | /
CCN(CC)C(=O)c1ccc(S(=O)(=O)N2CCC(c3nc4ccccc4s3)CC2)cc1 | 7.3µM | 21µM | . | ? | . | ?
Cc1cccc(N2CCN(C3(c4ccccc4)C(=O)c4ccccc4C3=O)CC2C)c1 (stereo not given) | ? | . | / | / | / | /
Cc1ccc(C(=O)NC(=C(Cl)Cl)S(=O)(=O)c2ccc(C)cc2)cc1 | . | . | ? | 13µM | ? | ?
COc1ccc(C(=O)CCc2ccc(OC)c(OC)c2)cc1 | . | ? | . | . | / | /
O=C(Nc1ccc2c(c1)C(=O)N(CC1CCCO1)C2=O)c1ccc(Cl)c(Cl)c1 (stereo not given) | 20.6µM | . | . | . | ? | ?
COc1ccc(C)cc1S(=O)(=O)n1cnc2ccccc21 | ? | 5.17µM | ? | ? | . | .
Cc1c(Nc2cc(Cl)c3nonc3c2[N+](=O)[O-])c(=O)n(-c2ccccc2)n1C | . | ? | . | ? | 3.98µM | 3.98µM
C=CCN(CC=C)C(=O)c1ccc(OC2CCN(S(=O)(=O)N(C)C)CC2)cc1 | 20.6µM | ? | . | . | . | .
CN(c1ccc(C(=O)Nc2nccs2)cc1)S(=O)(=O)c1ccccc1 | ? | . | . | . | .[0.365 µM] | 2.82µM
Cc1ccc(C(=O)NCC(=O)OCC(=O)c2ccc3ccccc3c2)cc1 | . | . | / | / | / | /
Cc1nc2ccccc2nc1-c1csc(-c2ccccc2)n1 | ? | . | / | / | / | /
O=C(CSc1ncnc2sc3c(c12)CCCCC3)NCc1ccco1 | ? | 7.31µM! | ? | 3.98µM | . | .
O=[N+]([O-])c1ccccc1N/N=C1\CC2CC=CC12 (stereo not given) | ? | . | . | . | . | .
COc1ccccc1NC(=S)NCc1ccc2c(c1)OCO2 | . | . | . | ? | ? | 17.8µM
Cc1ccc(C)c(SCC(=O)OCC(=O)Nc2ncc(C(F)(F)F)cc2Cl)c1 | . | . | . | ? | . | .
COC(=O)C/C=C\[C@@H](C)[C@@H](/C=N\OC[C@@H](O)[C@H]1O[C@H]2OC(C)(C)O[C@H]2[C@@H]1O)NS(=O)(=O)c1ccc(C)cc1 | / | / | / | / | .[10 µM] | .[10 µM]
SMILES | KB-V1 cytotox | KB-3-1 tox | SW480 rereplic | MCF10A rerep | Gal4-VP16 FLuc | RORg inh
C#CCOc1ccc(C2C3=C(CC(C)(C)CC3=O)N(CC(=O)O)C3=C2C(=O)CC(C)(C)C3)cc1OC | . | . | . | . | . | .
Cc1ccccc1Cn1nnc2c1C(=O)c1ccccc1C2=O | 13µM | ? | ? | . | / | /
Cc1ccc(S(=O)(=O)c2cc3cc(Br)ccc3oc2=O)cc1 | 18µM | 21µM | . | ? | . | .
O=C(Nc1ccc(Nc2ccccc2)cc1)c1c(Cl)cccc1Cl | . | . | . | 23µM | / | /
Cc1cc(C)nc(NC2=NCC(=O)N2c2ccccc2)n1 | . | . | . | . | . | .
O=C(CN1CCCc2ccccc21)N/N=C/c1c(O)ccc2ccccc12 | ? | ? | ? | ? | 0.79µM | 1.3µM
